Inconclusive results are not listed. A call without a number means that no potency is given here. Active and inactive are the calls of the source. Unless noted, the call rests on the fitted dose curve; in most records, active means well fitted curve in the direction sought with a large enough effect; inconclusive means small, poorly fitted or top-dose-only effect, or another doubt; inactive means no such curve, though single readings can be large; an effect the other way counts as inactive or inconclusive.
Legend:
Papain (Carica papaya) = Papain (Carica papaya) (UniProt P00784); assay: Primary qHTS assay for inhibitors of the protease papain (AID 1645873);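 further: papain turnover of Z-FR-AMC read as the AMC fluorescence gain over 10 min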
[1] = molecular target: Catechol O-methyltransferase (Homo sapiens) (UniProt P21964); assay: Confirmatory Screen for Target Class Profiling of Small Molecule Inhibitors of Methyltransferases (AID 1745852; calls by dose curve); details: MTase-Glo luminescence, SAH detection, recombinant enzyme; measured here: COMT max response; stronger effect = lower value
[2] = molecular target: Guanidinoacetate N-methyltransferase (Homo sapiens) (UniProt Q14353); assay: as above; details: MTase-Glo luminescence, SAH detection, recombinant enzyme; activity change, negative = inhibition: at 57.3 µM (top of the series)
[3] = molecular target: Nicotinamide N-methyltransferase (Homo sapiens) (UniProt P40261); assay: as above; details: MTase-Glo luminescence, SAH detection, recombinant enzyme; measured here: NNMT max response; stronger effect = lower value
[4] = molecular target: Phenylethanolamine N-methyltransferase (Homo sapiens) (UniProt P11086); assay: as above; details: MTase-Glo luminescence, SAH detection, recombinant enzyme; measured here: PNMT max response; stronger effect = lower value
[5] = molecular target: Rap guanine nucleotide exchange factor 3 (Homo sapiens) (UniProt O95398); assay: Confirmatory qHTS for agonist of cAMP-regulated guanine nucleotide exchange factor 3 (EPAC1) (AID 1645881);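 further: EPAC1 catalysed release of BODIPY-GDP from Rap1B seen as fluorescence loss; nearly all actives have a fitted effect of over 75% in size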
[6] = molecular target: Rap guanine nucleotide exchange factor 4 (Homo sapiens) (UniProt Q8WZA2); assay: Confirmatory qHTS for agonist of cAMP-regulated guanine nucleotide exchange factor 4 (EPAC2) (AID 1645884);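 further: nucleotide exchange releases bodipy-GDP from Rap1 and this lowers its fluorescence; nearly all actives have a fitted effect of over 65% in size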
[7] = molecular target: Rap guanine nucleotide exchange factor 4 (Homo sapiens) (UniProt Q8WZA2); assay: Confirmatory qHTS for antagonist of cAMP-regulated guanine nucleotide exchange factor 4 (EPAC2) (AID 1645885); further: nearly all actives have a fitted effect of over 25% in size
[8] = molecular target: Rap guanine nucleotide exchange factor 3 (Homo sapiens) (UniProt O95398); assay: Counterscreen qHTS for antagonist of cAMP-regulated guanine nucleotide exchange factor 3 (EPAC1) (AID 1645888);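 further: fluorescence loss as bound BODIPY-GDP is released from Rap1B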
How it was run: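 Measured: fluorescence of BODIPY-GDP bound to Rap1B, which falls as exchange proceeds. Conditions include 50 uM competing GDP, 5 and 30 min reads, and a later cAMP challenge for antagonist detection.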

[9] = Primary qHTS for inhibitors of nuclear receptor binding SET domain protein 2 (NSD2) in an isogenic RCH-ACV NSD2 p.E1099K mutant (9B) (AID 1645876); further: nearly all actives have a fitted effect of over 70% in size
[10] = Primary qHTS for inhibitors of nuclear receptor binding SET domain protein 2 (NSD2) in an RCH-ACV wild type WT cells (2C) (AID 1645877); further: nearly all actives have a fitted effect of over 70% in size
[11] = molecular target: Rap guanine nucleotide exchange factor 3 (Homo sapiens) (UniProt O95398); assay: Confirmatory qHTS for antagonist of cAMP-regulated guanine nucleotide exchange factor 3 (EPAC1) (AID 1645880); further: nearly all actives have a fitted effect of over 55% in size
How it was run: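 Nucleotide exchange uses 100 nM EPAC1, 250 nM RAP1B-BODIPY-GDP and 50 uM GDP, with compounds in a concentration-titration series. After 5 min at room temperature, fluorescence (480 nm ex/540 nm em) is read every 5 min for 30 min. Data are normalized to control ATA and DMSO.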

Chain of Nicotinamide N-methyltransferase (Homo sapiens) (P40261 whole entry, looked up): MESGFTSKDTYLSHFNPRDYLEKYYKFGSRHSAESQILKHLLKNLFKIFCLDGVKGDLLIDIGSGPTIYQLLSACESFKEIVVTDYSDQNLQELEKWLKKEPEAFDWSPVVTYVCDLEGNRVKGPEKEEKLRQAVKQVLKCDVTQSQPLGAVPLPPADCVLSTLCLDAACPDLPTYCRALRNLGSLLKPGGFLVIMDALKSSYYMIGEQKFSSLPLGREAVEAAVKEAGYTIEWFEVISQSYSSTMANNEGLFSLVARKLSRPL
Chain of Catechol O-methyltransferase (Homo sapiens) (P21964 whole entry, looked up): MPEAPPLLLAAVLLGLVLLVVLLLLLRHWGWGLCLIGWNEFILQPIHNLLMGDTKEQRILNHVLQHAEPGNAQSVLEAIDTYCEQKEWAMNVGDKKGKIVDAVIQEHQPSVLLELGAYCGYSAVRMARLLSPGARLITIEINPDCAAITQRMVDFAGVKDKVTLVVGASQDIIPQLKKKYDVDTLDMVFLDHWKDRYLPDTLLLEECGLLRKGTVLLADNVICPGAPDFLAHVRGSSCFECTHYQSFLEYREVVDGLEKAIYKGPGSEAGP
Chain of Phenylethanolamine N-methyltransferase (Homo sapiens) (P11086 whole entry, looked up): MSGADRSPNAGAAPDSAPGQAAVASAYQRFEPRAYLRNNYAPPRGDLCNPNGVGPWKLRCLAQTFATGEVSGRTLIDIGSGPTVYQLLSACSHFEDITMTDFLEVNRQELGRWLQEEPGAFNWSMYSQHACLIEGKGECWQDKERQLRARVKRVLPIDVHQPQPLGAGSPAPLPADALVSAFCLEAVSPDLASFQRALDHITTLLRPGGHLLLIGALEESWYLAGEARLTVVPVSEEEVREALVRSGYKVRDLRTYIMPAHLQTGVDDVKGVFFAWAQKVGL
Chain of Rap guanine nucleotide exchange factor 3 (Homo sapiens) (O95398 whole entry, looked up): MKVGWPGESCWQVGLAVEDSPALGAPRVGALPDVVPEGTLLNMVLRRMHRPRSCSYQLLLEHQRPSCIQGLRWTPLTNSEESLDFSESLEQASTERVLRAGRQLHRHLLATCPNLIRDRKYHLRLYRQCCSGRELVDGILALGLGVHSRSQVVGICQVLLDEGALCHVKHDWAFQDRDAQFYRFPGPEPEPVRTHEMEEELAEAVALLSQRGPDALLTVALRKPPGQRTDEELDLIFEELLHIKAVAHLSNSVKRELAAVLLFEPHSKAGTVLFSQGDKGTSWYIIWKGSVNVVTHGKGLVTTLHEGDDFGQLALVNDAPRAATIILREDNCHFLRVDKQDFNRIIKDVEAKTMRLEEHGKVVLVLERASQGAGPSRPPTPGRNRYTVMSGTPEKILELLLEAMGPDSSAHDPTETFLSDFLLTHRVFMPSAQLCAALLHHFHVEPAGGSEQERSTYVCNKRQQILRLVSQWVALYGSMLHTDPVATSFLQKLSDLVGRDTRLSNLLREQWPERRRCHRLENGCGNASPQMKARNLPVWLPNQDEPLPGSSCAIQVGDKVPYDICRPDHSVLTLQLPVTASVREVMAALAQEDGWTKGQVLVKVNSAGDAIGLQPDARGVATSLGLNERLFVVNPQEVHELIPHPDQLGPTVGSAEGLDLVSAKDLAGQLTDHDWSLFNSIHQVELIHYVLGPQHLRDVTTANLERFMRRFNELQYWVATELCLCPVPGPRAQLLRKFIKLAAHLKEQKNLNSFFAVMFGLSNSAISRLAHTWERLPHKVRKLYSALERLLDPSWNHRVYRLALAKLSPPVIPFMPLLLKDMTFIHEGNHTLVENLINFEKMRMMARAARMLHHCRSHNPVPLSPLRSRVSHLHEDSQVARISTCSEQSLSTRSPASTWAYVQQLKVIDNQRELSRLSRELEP
Chain of Rap guanine nucleotide exchange factor 4 (Homo sapiens) (Q8WZA2 whole entry, looked up): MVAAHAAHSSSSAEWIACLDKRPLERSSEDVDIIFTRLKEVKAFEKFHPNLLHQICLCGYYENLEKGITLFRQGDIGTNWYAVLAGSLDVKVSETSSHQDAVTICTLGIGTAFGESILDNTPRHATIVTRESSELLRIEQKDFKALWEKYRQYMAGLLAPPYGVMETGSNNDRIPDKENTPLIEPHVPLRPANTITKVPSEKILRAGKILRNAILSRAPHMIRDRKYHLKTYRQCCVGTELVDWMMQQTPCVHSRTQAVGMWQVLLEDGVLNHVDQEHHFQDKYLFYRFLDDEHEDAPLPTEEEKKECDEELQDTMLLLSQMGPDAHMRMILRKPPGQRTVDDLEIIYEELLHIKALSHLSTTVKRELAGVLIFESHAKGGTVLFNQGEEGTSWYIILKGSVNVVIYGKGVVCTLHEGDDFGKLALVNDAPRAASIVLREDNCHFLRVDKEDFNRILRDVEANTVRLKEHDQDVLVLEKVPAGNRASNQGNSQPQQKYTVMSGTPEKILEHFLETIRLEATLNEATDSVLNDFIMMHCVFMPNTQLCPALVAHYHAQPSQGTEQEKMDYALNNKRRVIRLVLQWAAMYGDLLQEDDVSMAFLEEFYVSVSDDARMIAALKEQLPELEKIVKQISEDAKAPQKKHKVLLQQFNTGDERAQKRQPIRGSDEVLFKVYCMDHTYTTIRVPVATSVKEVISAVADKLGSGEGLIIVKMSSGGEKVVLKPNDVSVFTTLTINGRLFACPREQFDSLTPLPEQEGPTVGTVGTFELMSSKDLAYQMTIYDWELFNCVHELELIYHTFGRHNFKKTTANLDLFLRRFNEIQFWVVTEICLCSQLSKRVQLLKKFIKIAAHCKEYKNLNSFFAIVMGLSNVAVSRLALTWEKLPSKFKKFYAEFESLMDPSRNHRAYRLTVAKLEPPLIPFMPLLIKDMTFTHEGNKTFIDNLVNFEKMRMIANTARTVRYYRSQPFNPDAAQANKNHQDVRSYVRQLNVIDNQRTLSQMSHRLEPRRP
Chain of Papain (Carica papaya) (P00784 whole entry, looked up): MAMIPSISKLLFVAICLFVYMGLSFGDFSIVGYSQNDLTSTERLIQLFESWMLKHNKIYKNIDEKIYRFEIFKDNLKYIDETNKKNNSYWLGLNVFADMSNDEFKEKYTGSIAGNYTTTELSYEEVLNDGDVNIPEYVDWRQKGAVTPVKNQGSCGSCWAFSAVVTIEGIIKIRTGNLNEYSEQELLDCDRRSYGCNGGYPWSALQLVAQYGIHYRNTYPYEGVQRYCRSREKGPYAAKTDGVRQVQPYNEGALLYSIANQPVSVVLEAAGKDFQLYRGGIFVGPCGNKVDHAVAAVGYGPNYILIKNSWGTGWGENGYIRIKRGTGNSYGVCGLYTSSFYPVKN

CNCCc1c[nH]c2ccc(O)cc12
Potency (Papain (Carica papaya)): inactive | activity [1]: 2.02% | activity change, negative = inhibition [2]: 1.54% | activity [3]: -11.4% | activity [4]: 0.784%

C[C@@H](N)Cc1cnc[nH]1
Potency (Papain (Carica papaya)): inactive | activity [1]: -4.66% | activity change, negative = inhibition [2]: -1.84% | activity [3]: -6.87% | activity [4]: -2.06%

COc1cc(C(O)CN)ccc1O (stereo not given)
Potency (Papain (Carica papaya)): inactive

CC(C)Oc1cccnc1N(C)C1CCN(Cc2ccccc2)CC1
Potency (Papain (Carica papaya)): inactive

NCCc1c[nH]c2ccccc12
Potency (Papain (Carica papaya)): inactive | activity [1]: -4.15% | activity change, negative = inhibition [2]: 2.74% | activity [3]: -8.81% | activity [4]: -14.8%

c1ccc(CCCN2CCN(CCOC(c3ccccc3)c3ccccc3)CC2)cc1
Potency (Papain (Carica papaya)): inactive | outcome [5]: inactive | outcome [6]: inactive | Potency [7]: inactive | outcome [8]: inactive

O=C(Nc1ccccc1-c1ccc(Cl)cc1)c1cccnc1Cl
Potency [9]: inactive

C[C@@H]1O[C@H](C[N+](C)(C)C)C[C@H]1O
Potency (Papain (Carica papaya)): inactive

O=[N+]([O-])c1c(Cl)c(Cl)cc(Cl)c1Cl
Potency [9]: inactive | Potency [10]: inactive

NC1CC1c1ccccc1 (stereo not given)
Potency (Papain (Carica papaya)): inactive | activity [1]: 4.07% | activity change, negative = inhibition [2]: 2.15% | activity [3]: -6.32% | activity [4]: -14.4%

CCCN1CCC[C@H](c2cccc(O)c2)C1
Potency (Papain (Carica papaya)): inactive

CN1C2CCC1CC(OC(=O)c1cc(Cl)cc(Cl)c1)C2 (stereo not given)
Potency (Papain (Carica papaya)): inactive

c1ccc2sc(C3(N4CCCCC4)CCCCC3)cc2c1
Potency (Papain (Carica papaya)): inactive

CC(=O)N(C)c1cccc(-c2ccnc3c(C(=O)c4cccs4)cnn23)c1
Potency [9]: inactive

CC1=NN=C(c2ccc(N)cc2)c2cc3c(cc2C1)OCO3
Potency (Papain (Carica papaya)): inactive | outcome [11]: inactive | outcome [5]: inactive | outcome [6]: inactive | Potency [7]: inactive

O=C(O)CC[N+](=O)[O-]
Potency (Papain (Carica papaya)): inactive

NCc1cc(=O)[nH]o1
Potency (Papain (Carica papaya)): inactive

CC(=O)NCCc1c[nH]c2ccccc12
Potency (Papain (Carica papaya)): inactive | Potency [9]: inactive | Potency [10]: inactive

CNCCc1ccc(O)c(O)c1
Potency (Papain (Carica papaya)): inactive | activity [1]: 109% | activity change, negative = inhibition [2]: 3.55% | activity [3]: -0.877% | activity [4]: 1.2%
